Data: PubChem BioAssay (NCI)
Compounds without any hit were thinned out: in the full panel of roughly 83,000, 20% have a hit.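 Step 1: grow cells in 96-well plates. Step 2: add test compound at a single concentration. Step 3: incubate 48 h. Step 4: record percent growth.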 Values without a mark were called inactive. Calls of active or inactive are those of the source. How the source made its calls: active means growth percent below 10; inactive means the rest.

Columns and labels:
Assay in all cases: NCI-60 one-dose screen, 48 h (100 = growth as untreated, 0 = no growth, -100 = all killed)
Details in all cases: 10 µM unless noted
DU-145 prostate = test system: DU-145 prostate
K-562 leukemia = test system: K-562 leukemia
MALME-3M melanoma = test system: MALME-3M melanoma
MDA-MB-231 breast = test system: MDA-MB-231 breast
SF-268 CNS = test system: SF-268 CNS
SF-295 CNS = test system: SF-295 CNS
SF-539 CNS = test system: SF-539 CNS
UACC-257 melanoma = test system: UACC-257 melanoma
HCT-15 colon = test system: HCT-15 colon
HT29 colon = test system: HT29 colon
SNB-75 CNS = test system: SNB-75 CNS
SNB-19 CNS = test system: SNB-19 CNS
U251 CNS = test system: U251 CNS
PC-3 prostate = test system: PC-3 prostate
SK-MEL-5 melanoma = test system: SK-MEL-5 melanoma
UACC-62 melanoma = test system: UACC-62 melanoma
LOX IMVI melanoma = test system: LOX IMVI melanoma
SK-MEL-28 melanoma = test system: SK-MEL-28 melanoma

| Compound | growth (DU-145 prostate) | growth (K-562 leukemia) | growth (MALME-3M melanoma) | growth (MDA-MB-231 breast) | growth (SF-268 CNS) | growth (SF-295 CNS) | growth (SF-539 CNS) | growth (UACC-257 melanoma) | growth (HCT-15 colon) | growth (HT29 colon) | growth (SNB-75 CNS) | growth (SNB-19 CNS) | growth (U251 CNS) | growth (PC-3 prostate) | growth (SK-MEL-5 melanoma) | growth (UACC-62 melanoma) | growth (LOX IMVI melanoma) | growth (SK-MEL-28 melanoma) |
| --- | --- | --- | --- | --- | --- | --- | --- | --- | --- | --- | --- | --- | --- | --- | --- | --- | --- | --- |
| COc1cc(Cn2cc3c(c2)-c2onc(CN4CCOCC4)c2CC3)cc(OC)c1OC | 113% | 72.5% | 91.8% | 82.6% | 99.7% | 93% | 99.2% | 101% | 97.9% | 104% | 117% | 97.2% | 102% | 91.6% | 74.9% | 78.8% | 100% | 105% |
| NC(N)=Nc1ccc(Oc2cccc(NC(N)=Nc3ccc(I)cc3F)c2)cc1 | 97.6% | 69.9% | 83% | 83.6% | 36.4% | 77.3% | 62.6% | 86.4% | 86.9% | 62.5% | 73.2% | 20.7% | 47.4% | 27.5% | 74% | 77.8% | 48% | 85.7% |
| Cc1ccc(NC(=S)NNC(=S)Nc2ccc(C)cc2)cc1 | 106% | 96.6% | 103% | 106% | 108% | 102% | 110% | 117% | 96.7% | 105% | 96.1% | 98.5% | 106% | 101% | 102% | 98.6% | 115% | 105% |
| COc1ccc(Cn2cc3c(c2-c2cc(OC)c(OC)c(OC)c2)CCc2c(CN4CCCC4)noc2-3)cc1 | 22.7% | 14% | 19% | 36.7% | 46.5% | 12.1% | 0.316% (active) | 77% | 21.1% | 8.73% (active) | -2.12% (active) | 22% | 22.4% | 29% | 20.7% | 15.8% | 34.6% | 60.9% |
| Cc1ccc(-n2cc(/C=C/C(=O)c3ccc(O)cc3)c(-c3ccc(S(C)(=O)=O)cc3)n2)cc1 | 82.8% | 17.8% | 44.9% | 67.7% | 85.9% | 87.3% | 60.2% | 93.5% | 26% | 28.6% | 87.5% | 75.6% | 72.3% | 69.9% | 61.7% | 59.6% | 41.9% | 82.3% |
| COc1cc(-c2nnc(SCc3ccc(O)c4ncccc34)n2-c2ccccc2)cc(OC)c1OC | 15.2% | 4.83% (active) | -4.75% (active) | 24.7% | 8.87% (active) | 0.13% (active) | 0.686% (active) | -18.1% (active) | 12.8% | 16.7% | -6.25% (active) | 9.25% (active) | 4.28% (active) | 15.4% | -62.4% (active) | -37.4% (active) | -22.2% (active) | 17.9% |
| Nc1ncc(-c2ccc3ncnc(Nc4cccc(Cl)c4F)c3c2)cn1 | 48.9% | 80.5% | 49.3% | 55.3% | 53.8% | 44.9% | 68.4% | 89.4% | 56.4% | 78.9% | 53.2% | 59.4% | 67.9% | 61% | 63.6% | 38.9% | 77.4% | 65.2% |
| Oc1cccc2ccc(-c3nnc(SCc4ccc(O)c5ncccc45)n3-c3ccccc3)nc12 | 25.2% | 12.4% | -3.5% (active) | 29.7% | 22.8% | 2.95% (active) | 4.73% (active) | -2.75% (active) | 16.5% | 81.3% | 9.14% (active) | 9.4% (active) | 8.21% (active) | 12.4% | -31.1% (active) | -4.13% (active) | 5.48% (active) | 22% |
| COC(=O)C[Se]C(=O)Cc1c(C)n(C(=O)c2ccc(Cl)cc2)c2ccc(OC)cc12 | 25.6% | 54% | 46.5% | 30.9% | 40.7% | 9.86% (active) | 39.9% | 65.2% | 11.5% | 9.65% (active) | 73.5% | 31.7% | 46.2% | 72.7% | 44.9% | 69.6% | -54.9% (active) | 62.8% |
